Compound activity as filed in PubChem BioAssay.
Only some compounds are listed: those with a hit (about 2.4% of all), similar ones and a draw of the others.
POLH inh – blocks human DNA polymerase eta activity. 390,000 compounds, 1.2% hits. Potency, µM (series often up to 114 µM), hits mostly inhibitors. AID 588591. Q9Y253. recombinant Pol eta, fluorescent DNA replication assay
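Pol eta at 10 nM preincubated with compounds 15 min at room temperature; reaction started with fluorescent substrate (50 nM final) and read kinetically at 0 and 10 min.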
POLI inh – inhibitors of human DNA polymerase iota. Pol iota fluorescent replication assay, 10 min. Potency, µM (highest dose often 115 µM), usual class: inhibitors. 390,000 compounds, 1% hits. AID 588590
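Fluorescent replication assay read twice, at 0 min and 10 min after adding 50 nM (final) substrate. Enzyme (10 nM) and compounds were first incubated 15 min at room temperature; enzyme-free buffer wells were negative controls.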
POLB inh – inhibitors of human DNA polymerase beta; 340,000 compounds, 1.3% hits; P06746; Potency, µM (series often up to 114 µM), usual class: inhibitors; Pol beta primer extension/strand displacement, fluorescence kinetic
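Pol beta (10 nM) and compounds were preincubated 15 min at room temperature, then 50 nM substrate (final) started primer extension/strand displacement. Reads were taken at 0 and 10 min; concentration-response data were fitted to a four-parameter Hill equation.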
Pol kappa inh – inhibitors of human DNA polymerase kappa; AID 588579; purified Pol kappa, fluorescent DNA synthesis assay, 10 min; Potency, µM (top dose mostly 107 µM), most hits filed as inhibitors; Q9UBT6; 400,000 compounds, 0.53% hits
Target sequence (Q9UBT6 whole entry, looked up): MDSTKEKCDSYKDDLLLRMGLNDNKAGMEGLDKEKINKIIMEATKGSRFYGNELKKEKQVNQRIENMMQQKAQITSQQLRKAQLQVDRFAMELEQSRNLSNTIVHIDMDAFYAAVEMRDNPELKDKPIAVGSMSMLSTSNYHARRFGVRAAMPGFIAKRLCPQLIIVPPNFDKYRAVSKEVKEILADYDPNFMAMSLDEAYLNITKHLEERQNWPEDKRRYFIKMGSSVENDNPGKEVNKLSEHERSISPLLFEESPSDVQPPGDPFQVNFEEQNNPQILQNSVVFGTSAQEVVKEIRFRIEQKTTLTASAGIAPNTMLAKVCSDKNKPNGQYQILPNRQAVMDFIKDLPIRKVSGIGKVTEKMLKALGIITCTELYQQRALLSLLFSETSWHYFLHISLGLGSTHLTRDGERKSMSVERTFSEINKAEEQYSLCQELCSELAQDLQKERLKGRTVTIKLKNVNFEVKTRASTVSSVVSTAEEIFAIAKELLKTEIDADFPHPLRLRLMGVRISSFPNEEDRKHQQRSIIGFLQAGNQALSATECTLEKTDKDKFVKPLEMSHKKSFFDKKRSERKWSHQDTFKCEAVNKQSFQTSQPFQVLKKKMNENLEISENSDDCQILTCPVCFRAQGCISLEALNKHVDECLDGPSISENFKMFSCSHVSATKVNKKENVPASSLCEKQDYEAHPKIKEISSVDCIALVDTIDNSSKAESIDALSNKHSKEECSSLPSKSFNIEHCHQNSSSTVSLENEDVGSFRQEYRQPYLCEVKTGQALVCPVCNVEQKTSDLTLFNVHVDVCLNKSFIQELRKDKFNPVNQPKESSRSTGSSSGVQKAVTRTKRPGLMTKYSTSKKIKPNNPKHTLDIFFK
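First, compounds were pin-transferred onto 10 nM Pol kappa. After 15 min at room temperature, substrate was added to 50 nM final. Fluorescence was then measured kinetically at 0 and 10 min.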
L3MBTL1 inh – inhibitors of human L3MBTL1; Q9Y468; Potency, µM (series often up to 57.1 µM), hits mostly inhibitors; AlphaScreen L3MBTL1–H3K9me1 peptide binding; 230,000 compounds, 0.66% hits; further: nearly all actives have a fitted effect of over 60% in size
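First, the protein-peptide complex forms for 30 min at room temperature (L3MBTL1 50 nM, biotinylated H3K9me1 peptide 75 nM). Next, compounds are pin-transferred and incubated 30 min. Finally, AlphaScreen beads are added and read after 30 min.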
A number is an active result; – = inactive; ? = inconclusive; · = no result shown; [ ] = another dose, or the depositor's remark. The call rests on the fitted dose curve; in most records, active means well fitted curve in the direction sought with a large enough effect; inconclusive means small, poorly fitted or top-dose-only effect, or another doubt; inactive means no such curve, though single readings can be large; an effect the other way counts as inactive or inconclusive.

SMILES	POLH inh	POLI inh	POLB inh	Pol kappa inh	L3MBTL1 inh
O=C(CCCN1C(=O)/C(=C\c2cccs2)SC1=S)Nc1ccc(C(=O)O)cc1	–	?	–	–	·
COc1ccc(NC(=O)CSc2ccc(-c3cccs3)nn2)cc1	–	89.1µM	–	–	·
COc1cc(OC)c(NC(=O)Nc2ccc3c(c2)N(C)C(=O)c2ccccc2S3)cc1Cl	–	–	–	–	·
O=C(Nc1ccc(NC(=S)NC(=O)c2cccs2)cc1)c1ccco1	79µM	35µM	?	?	–
CCOC(=O)C1=C(C)N(C)C(=O)C1CC(=O)O (configuration not stated)	79.4µM	–	–	–	–
CCOC(=O)CN1C(=O)S/C(=C/c2ccc(OC)c([N+](=O)[O-])c2)C1=O	–	–	–	–	–
CC1(OC(=O)c2cccs2)C(=O)C=C2C=C(C3CC3)OC=C2C1=O (configuration not stated)	?	?	·	–	·
O=C(c1ccc(Br)cc1)C(CN1CCOCC1)c1ccccc1 (configuration not stated)	–	20µM	–	–	·
Cc1nc2ccccc2n1CC(O)Cn1c2ccccc2c2ccccc21 (configuration not stated)	–	100µM	–	–	·
O=[N+]([O-])c1cc(-c2ccc(/C=N\n3cnnc3)o2)cc([N+](=O)[O-])c1	?	22µM	56µM	?	·
O=C(CCC1N=C2c3ccccc3N=C(SCc3ccc(F)cc3)N2C1=O)NC1CCCCC1 (configuration not stated)	–	–	–	–	·
O=C(c1cccc(S(=O)(=O)N2CCN(c3ccccc3)CC2)c1)N1CCCCCCC1	–	–	·	–	–
O=C(CSc1ccsc1[N+](=O)[O-])NCc1ccccc1	79µM	?	?	–	–
CCc1sc(C(=O)NCCc2ccc(S(N)(=O)=O)cc2)cc1Br	–	89.1µM	–	–	–
COc1cc(C(=O)Nc2sc3c(c2C#N)CCCC3)c(Br)c(OC)c1OC	–	–	–	–	·
Cc1cc(/C=C(\C#N)c2nc3ccccc3[nH]2)c(C)n1C	?	?	39.8µM	–	–
CC(=O)c1ccc(NC(=O)c2ccc(N3CCCC3=O)cc2)cc1	–	–	·	–	–
O=c1cc2nc(-c3ccccc3F)nc(SCc3ccc(Br)cc3)n2[nH]1	?	?	32µM	?	·
COc1cc(/C=C2/SC(=S)N(Cc3ccccc3)C2=O)cc(Cl)c1O	?	–	39.8µM	–	·
CCCSc1nc2sc3c(c2c(=O)[nH]1)CCN(Cc1ccccc1)C3	?	–	39.8µM	–	·
Cc1ccc(N2CCN(S(=O)(=O)c3nnc(NC(=O)c4ccco4)s3)CC2)cc1	79µM	–	?	–	–
Oc1cccc(/C=N/NC(=S)NCCN2CCOCC2)c1O	–	?	–	–	10µM
O=C(Cn1ccc2cc(S(=O)(=O)N3CCCC3)ccc21)NCc1ccc(Cl)cc1	–	–	–	–	·
Oc1ccc(C=NNC(=S)Nc2ccc(F)cc2)c(O)c1	–	–	·	–	·
CC(C)CCn1c(=O)c2sccc2n2c(CCCC(=O)Nc3ccc(F)c(Cl)c3)nnc12	–	–	–	–	·
SMILES	POLH inh	POLI inh	POLB inh	Pol kappa inh	L3MBTL1 inh
C[C@H]1[C@@H](O)[C@@H](C)\C=C/C=C\C=C/C=C\C=C/C=C\C=C/[C@@H](O[C@H]2O[C@@H](C)[C@@H](O)[C@@H](N)[C@@H]2O)C[C@@H]2O[C@](O)(C[C@@H](O)C[C@@H](O)[C@@H](O)CC[C@@H](O)C[C@@H](O)CC(=O)O[C@H]1C)C[C@@H](O)[C@H]2C(=O)O (stereo in doubt)	·	·	·	–[12 µM]	·
CC(C)C(NS(=O)(=O)c1ccc2c(c1)oc(=O)n2C)C(=O)N1CCN(c2cccc(Cl)c2)CC1 (configuration not stated)	–	–	–	–	·
COc1ccccc1N1CSC2=C(C#N)C(c3ccc(SC)cc3)CC(=O)N2C1 (configuration not stated)	44.7µM	?	25.1µM	?	22.4µM
COc1cc(Br)c(CC(=O)NO)cc1OC	·	–	·	–	·
COc1cc(/C=C/c2cccc[n+]2C)ccc1OCC(=O)Nc1cccc(Cl)c1	–	?	40µM	–	·
Cc1cc(NC(=O)c2ccc(S(=O)(=O)N3CCc4ccccc43)cc2)no1	–	?	50µM	–	·
Cc1cccc(-c2nc(SCCCOc3ccc(Cl)c(C)c3)n3[nH]c(=O)cc3n2)c1	–	–	–	–	·
CNc1nc(Cl)nc2c1ncn2CC(COC(=O)C(C)(C)C)COC(=O)C(C)(C)C	·	·	·	–	·
NC(=O)COc1ccc2cc(-c3ccc(F)cc3)c(=O)oc2c1	–	–	25µM	–	–
COc1ccc(C2/C=C\CN(C(=O)C3CCCCC3)C(C)C(=O)N2Cc2ccc(F)cc2)cc1 (configuration not stated)	·	–	·	–	·
CC(C)C(C)N(Cc1cccc(C(=O)O)c1)C(=O)c1ccc2ccccc2n1 (configuration not stated)	–	22.4µM	·	–	·
COc1ccc(/C=C/C(=O)c2ccc(OC)cc2OC)c(OC)c1	–	–	–	–	–
O=C(CSc1ccc(-c2ccco2)nn1)NCc1ccc(F)cc1	–	–	–	–	–
COc1cc(NC(=O)CCc2nc3cccnc3n2Cc2cccs2)cc(OC)c1OC	–	–	–	–	·
Cn1ccc2cc(-c3ccc4ncnc(NCc5cccnc5)c4c3)ccc21	·	·	·	·	–
